Calls of active or inactive are those of the source.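 How the source made its calls, unless noted: active means compound that reduces growth-factor-driven endothelial tube area in a mixed cell culture, no cutoff stated; inactive means the rest.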

One may read the inhibition as the drop in the measured response relative to a control, in per cent.

Assay [1] in a line: stimulators of insulin release from INS-1E, primary screen, cell-based, 5 mM glucose, NPC library (AID 1117329;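 active means compound raises insulin release from rat beta cells at 5 mM glucose, no numeric limit stated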). Particulars: rat INS-1E insulin secretion, at 10 µM, stronger effect = higher value.
Assay [2] is described as follows: growth inhibition of GSK3B-pretreated HCT116 cells – cell-based, CellTiter-Glo, 0.2 to 20 µM (AID 1117336;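 active means compounds lowering colon cancer cell viability after pretreatment blocking the GSK3B kinase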). The conditions noted are these: HCT116 viability after GSK3B inhibitor, at 20 µM, stronger effect = higher value. A general note: ATP-based viability assays read luminescence as a measure of living cells.
Assay [3] in a line: inhibition of endothelial tube formation, primary screen, imaging, VEGF stimulated, CD31 staining, tube area, NPC library (AID 1117340). Particulars: VEGF-stimulated ADSC/ECFC co-culture, at 10 µM, stronger effect = higher value.
Assay [4] can be described thus: glucagon-like peptide 1 release enhancers, primary assay, NCI-H716 cell line, NPC library (AID 1117341;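 active means compound raises GLP1 secretion from the human gut endocrine cells, with no numeric limit stated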). The conditions noted are these: NCI-H716 cells, at 10 µM, stronger effect = higher value.
The nature of assay [5]: HCT116 colon cancer cell growth inhibition, primary screen, CellTiter-Glo luminescence, NPC library (AID 1117342;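 active means compounds that lower survival of HCT116 colon cancer cells in the luminescence readout, no numeric limit stated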). The conditions noted are these: at 20 µM (top of the series).
Assay [6] can be described thus: CellTiter-Glo luminescent readout of SW480 viability loss, NPC library primary (AID 1117343;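 active means compounds that lower viability of the colon cancer cells in the luminescence readout, with no numeric limit stated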). The conditions noted are these: CellTiter-Glo luminescence; at 20 µM (top of the series).
Assay [7] can be described thus: decreased DLD-1 cellular survival, CellTiter-Glo luminescent readout, NPC compound collection, primary HTS (AID 1117346;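 active means compounds that lower survival of DLD-1 colon cancer cells in the luminescence readout, no cutoff given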). The conditions noted are these: DLD-1 viability, CellTiter-Glo luminescence; at 20 µM (top of the series).
Assay [8] has as its target 6-phosphogluconate dehydrogenase, decarboxylating (Homo sapiens) (UniProt P52209). Description: 6PGD enzyme inhibitors, primary screen, biochemical, human, recombinant enzyme, NADPH absorbance (AID 1159550;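 active means at least 20% inhibition of 6-phosphogluconate dehydrogenase activity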). The conditions noted are these: recombinant 6PGD, NADPH absorbance 341 nm; at 10 µM; stronger effect = higher value.
Assay [9] is described as follows: differential killing of epithelial or mesenchymal cells, primary screen, imaging, PC-3E GFP, TEM4-18 mCherry, co-culture (AID 1345086;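 active means compounds killing one labelled cell type while sparing the other, by normalised counts and ratio limits, not self-fluorescent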;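 on all read-outs here: cells exposed to compound for 72 h before imaging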;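 on red/green cell ratio (normalised): normalised mesenchymal count divided by normalised epithelial count so high means epithelial killing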). Particulars: imaging cell counts, at 1 µM; for red/green cell ratio (normalised): actives lie on both sides, counts scaled to control wells, 1 = unselective.
Where [10] appears, read: measured here: epithelial PC-3E GFP cell survival.
The mark [11] stands for this setting: measured here: mesenchymal TEM4-18 mCherry cell survival.

Sequence of 6-phosphogluconate dehydrogenase, decarboxylating (Homo sapiens) (P52209 whole entry, looked up): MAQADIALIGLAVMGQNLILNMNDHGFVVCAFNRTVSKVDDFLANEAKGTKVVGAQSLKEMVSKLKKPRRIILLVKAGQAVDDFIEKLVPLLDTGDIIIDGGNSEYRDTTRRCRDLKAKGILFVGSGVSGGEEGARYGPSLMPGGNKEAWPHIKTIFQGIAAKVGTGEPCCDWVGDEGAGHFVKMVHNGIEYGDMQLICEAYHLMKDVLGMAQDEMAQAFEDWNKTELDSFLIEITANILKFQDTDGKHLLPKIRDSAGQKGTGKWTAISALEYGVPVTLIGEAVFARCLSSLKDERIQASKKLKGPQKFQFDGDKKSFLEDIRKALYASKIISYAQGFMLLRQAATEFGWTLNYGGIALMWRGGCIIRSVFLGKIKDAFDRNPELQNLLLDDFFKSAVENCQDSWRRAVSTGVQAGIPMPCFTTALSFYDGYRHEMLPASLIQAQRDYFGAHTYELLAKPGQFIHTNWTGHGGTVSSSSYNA

As to `CO[C@@]1(NC(=O)C(C(=O)O)c2ccc(O)cc2)C(=O)N2C(C(=O)O)=C(CSc3nnnn3C)CO[C@@H]21` (some centres undefined), the insulin secretion stimulation in assay [1] was -0.4% (inactive). Further, the viability decrease in assay [2] was 23.9% (inactive). The tube area decrease in assay [3] was 10.2% (inactive). In addition, in assay [4], the GLP1 secretion stimulation was 1.3% (inactive). Moreover, the inhibition of viability in assay [5] was 2.9% (inactive). Moreover, the viability decrease (inhibition) is 25.1% (inactive) in [6] and -26% (inactive) in assay [7]. For the same compound, the inhibition in [8] was 3.95% (inactive). In assay [9], the red/green cell ratio (normalised) is 0.93 (inactive). Moreover, the values for the normalised cell number in [9] (setting [10]) and in [9] (setting [11]) were 1.2 and 1.11, respectively.
`COc1ccc2cc1Oc1ccc(cc1)C[C@H]1c3c(cc4c(c3Oc3cc5c(cc3OC)CCN(C)[C@@H]5C2)OCO4)CCN1C`: the insulin secretion stimulation in assay [1] is 5.5% (inactive). In addition, the viability decrease in assay [2] was 98.1% (active). In assay [3], the tube area decrease was 108% (active). In addition, the GLP1 secretion stimulation in assay [4] is 1.9% (inactive). Also, the inhibition of viability in assay [5] is 102% (active). The results for the viability decrease (inhibition) in [6] and in [7] were 123% (active) and 87.3% (active), respectively. In assay [8], the inhibition is -1.33% (inactive). Further, the red/green cell ratio (normalised) in [9] is 0.85 (inactive). The normalised cell number came out at 0.93 in assay [9] (setting [10]) and 0.78 in [9] (setting [11]).
With `COc1cc(NS(=O)(=O)c2ccc(N)cc2)ncn1`, the insulin secretion stimulation in [1] was 4.3% (inactive). In addition, the viability decrease in assay [2] is 16.8% (inactive). The tube area decrease in assay [3] is 1.4% (inactive). The GLP1 secretion stimulation in assay [4] is -4.1% (inactive). Further, the inhibition of viability in [5] was 3.43% (inactive). The viability decrease (inhibition) in [6] is -10.6% (inactive); in assay [7], 3.8% (inactive). Besides, in [8], the inhibition is -1.56% (inactive). In assay [9], the red/green cell ratio (normalised) is 1.16 (inactive). Moreover, the normalised cell number in assay [9] (setting [10]) worked out at 0.74; in [9] (setting [11]), 0.86.
As for `C[n+]1cc2c3c(ccc2c2ccc4cc5c(cc4c21)OCO5)OCO3`, the insulin secretion stimulation in assay [1] was -3.7% (inactive). Besides, the viability decrease in assay [2] was 99.8% (active). Also, in assay [3], the tube area decrease is 104% (active). Moreover, the GLP1 secretion stimulation in assay [4] is 27.5% (active). For the same compound, the inhibition of viability in assay [5] is 102% (active). For the same compound, the viability decrease (inhibition) is 141% (active) in assay [6] and 105% (active) in assay [7]. In addition, the inhibition in [8] is 11.1% (inactive). Besides, the red/green cell ratio (normalised) in assay [9] was 1.2 (inactive). In addition, the values for the normalised cell number in assay [9] (setting [10]) and in assay [9] (setting [11]) were 0.84 and 1.01, respectively.
In the case of `NC(=O)NC1NC(=O)NC1=O` (centres undefined), the insulin secretion stimulation in [1] is -2.3% (inactive). The viability decrease in [2] is -10.1% (inactive). The tube area decrease in assay [3] was 1.2% (inactive). The GLP1 secretion stimulation in assay [4] was -1.2% (inactive). Besides, the inhibition of viability in assay [5] was 8% (inactive). Also, the viability decrease (inhibition) in [6] is 0.3% (inactive); in assay [7], -6.65% (inactive). Moreover, in assay [8], the inhibition was 4.15% (inactive). The red/green cell ratio (normalised) in [9] is 1.05 (inactive). Besides, the normalised cell number was determined as 1.06 in [9] (setting [10]) and 1.11 in [9] (setting [11]).
With `CC(C)(Oc1ccc(CCNC(=O)c2ccc(Cl)cc2)cc1)C(=O)O`, the insulin secretion stimulation in assay [1] is 0.4% (inactive). Further, the viability decrease in [2] was -10.3% (inactive). In assay [3], the tube area decrease was -25.4% (inactive). Moreover, in assay [4], the GLP1 secretion stimulation is -1.3% (inactive). In addition, the inhibition of viability in assay [5] was 4.05% (inactive). Also, the viability decrease (inhibition) in assay [6] is -13.9% (inactive); in [7] it was -20.8% (inactive). In addition, the inhibition in assay [8] is 4.98% (inactive). Further, in assay [9], the red/green cell ratio (normalised) is 1.21 (inactive). The normalised cell number turned out to be 1.03 in assay [9] (setting [10]) and 1.25 in assay [9] (setting [11]).
Regarding `Cc1ccc(C(=O)C(C)CN2CCCCC2)cc1` (centres undefined), in assay [1], the insulin secretion stimulation is 0.3% (inactive). Moreover, in [2], the viability decrease is -13.7% (inactive). The tube area decrease in [3] was -6.9% (inactive). For the same compound, the GLP1 secretion stimulation in assay [4] is 4.8% (inactive). Further, in assay [5], the inhibition of viability was 0.13% (inactive). Moreover, the results for the viability decrease (inhibition) in assay [6] and in assay [7] were 2.3% (inactive) and -3.8% (inactive), respectively. Moreover, the inhibition in assay [8] is 7.71% (inactive). Besides, the red/green cell ratio (normalised) in assay [9] was 1 (inactive). Moreover, the normalised cell number in assay [9] (setting [10]) and in [9] (setting [11]) was 1 in each case.
As to `C#CCN(C)Cc1ccccc1`, in assay [1], the insulin secretion stimulation was 4.5% (inactive). In [2], the viability decrease is 23.6% (inactive). The tube area decrease in assay [3] is 3.1% (inactive). The GLP1 secretion stimulation in assay [4] was 2.3% (inactive). Further, in assay [5], the inhibition of viability was 2.23% (inactive). For the same compound, the viability decrease (inhibition) in assay [6] was -22.7% (inactive); in [7], 2.6% (inactive). In addition, in assay [8], the inhibition is 0.126% (inactive). Further, in assay [9], the red/green cell ratio (normalised) is 1.02 (inactive). Besides, the normalised cell number amounted to 1.04 in assay [9] (setting [10]) and 1.05 in assay [9] (setting [11]).
With `Cc1cc(C)cc(OCC2CNC(=O)O2)c1` (centres undefined), the insulin secretion stimulation in assay [1] is -0.5% (inactive). In addition, the viability decrease in assay [2] was 4.3% (inactive). Also, the tube area decrease in assay [3] was 12.5% (inactive). The GLP1 secretion stimulation in assay [4] is -1.5% (inactive). In [5], the inhibition of viability is 3.1% (inactive). Also, the viability decrease (inhibition) is 13.1% (inactive) in assay [6] and 6% (inactive) in [7]. Besides, in assay [8], the inhibition was 3.16% (inactive). For the same compound, the red/green cell ratio (normalised) in assay [9] was 1.5 (inactive). Also, the values for the normalised cell number in assay [9] (setting [10]) and in assay [9] (setting [11]) were 0.43 and 0.64, respectively.
On to `O=C(O)[C@@H]1[C@H]2C[C@H]3c4[nH]c5ccccc5c4CCN3C[C@@H]2CC[C@@H]1O`, for which the insulin secretion stimulation in [1] was -0.3% (inactive). Moreover, the viability decrease in [2] is -25.2% (inactive). For the same compound, the tube area decrease in [3] was 9.1% (inactive). Further, the GLP1 secretion stimulation in [4] was 0.3% (inactive). The inhibition of viability in assay [5] is -4.53% (inactive). The viability decrease (inhibition) in assay [6] was 13% (inactive); in assay [7], -18.9% (inactive). Also, the inhibition in [8] was 2.44% (inactive). Besides, the red/green cell ratio (normalised) in assay [9] was 1.08 (inactive). The normalised cell number in assay [9] (setting [10]) stood at 0.89; in assay [9] (setting [11]) it was 0.95.
With `Nc1ccc(C(=O)NCC(=O)O)cc1`, in [1], the insulin secretion stimulation is -1.1% (inactive). For the same compound, in assay [2], the viability decrease is -2.9% (inactive). Further, the tube area decrease in assay [3] was -2.1% (inactive). The GLP1 secretion stimulation in [4] is 2.6% (inactive). Moreover, in assay [5], the inhibition of viability was -15.3% (inactive). Besides, the viability decrease (inhibition) is 36.1% (inactive) in assay [6] and 4.3% (inactive) in [7]. For the same compound, the inhibition in [8] is -8.81% (inactive). Further, in [9], the red/green cell ratio (normalised) is 1.12 (inactive). Besides, the normalised cell number was found to be 1.03 in [9] (setting [10]) and 1.15 in assay [9] (setting [11]).
For `C[N+](C)(C)CCOC(N)=O`, the insulin secretion stimulation in [1] was -0.5% (inactive). In addition, the viability decrease in assay [2] is 1.3% (inactive). In addition, in [3], the tube area decrease was -7.7% (inactive). Moreover, in [4], the GLP1 secretion stimulation was 2.2% (inactive). For the same compound, the inhibition of viability in assay [5] was -2.4% (inactive). Moreover, the viability decrease (inhibition) was -4.8% (inactive) in assay [6] and -12.5% (inactive) in [7]. Further, the inhibition in assay [8] was -13.5% (inactive). Further, the red/green cell ratio (normalised) in assay [9] was 1.21 (inactive). Besides, the figures for the normalised cell number in assay [9] (setting [10]) and in [9] (setting [11]) were 0.85 and 1.03, respectively.
Consider `CCCCCCCCCCCCCCCCOP(=O)([O-])OCC[N+](C)(C)C`, for which the insulin secretion stimulation in assay [1] is 0% (inactive). The viability decrease in assay [2] was 100% (active). Also, the tube area decrease in assay [3] is 12.2% (inactive). Besides, the GLP1 secretion stimulation in assay [4] was 2.7% (inactive). The inhibition of viability in assay [5] was 100% (active). In addition, the results for the viability decrease (inhibition) in [6] and in assay [7] were 120% (active) and 103% (active), respectively. Moreover, the inhibition in [8] was 17% (inactive). Besides, in assay [9], the red/green cell ratio (normalised) was 0.8 (inactive). In addition, the figures for the normalised cell number in [9] (setting [10]) and in assay [9] (setting [11]) were 1.32 and 1.06, respectively.
As to `Nc1ccc(S(=O)(=O)Nc2ccc(Cl)nn2)cc1`, the insulin secretion stimulation in [1] was 1% (inactive). For the same compound, the viability decrease in [2] was 6.1% (inactive). In addition, in assay [3], the tube area decrease is 12.6% (inactive). Also, the GLP1 secretion stimulation in assay [4] was -1.5% (inactive). Besides, the inhibition of viability in [5] is -6.17% (inactive). For the same compound, the viability decrease (inhibition) in assay [6] is 15.5% (inactive); in assay [7] it was 0.7% (inactive). Besides, the inhibition in assay [8] is 10.1% (inactive). In assay [9], the red/green cell ratio (normalised) was 1.19 (inactive). Further, the normalised cell number came to 0.46 in assay [9] (setting [10]) and 0.54 in assay [9] (setting [11]).

The values above are taken from PubChem BioAssay.
